# Assay results reported in the supplement of paper PMC10338343.
# ± gives the standard deviation. Over roughly 8,200 sequences, “pre-steady-state target cleavage rate” has its median near 0.024; the highest 2% begin near 1.3. The sample as a whole holds a higher share of the highest values than the screen did.
# System: MIWI (PIWIL1) piRISC loaded with L1MC piRNA (30 nt)
# Experiment: pre-steady-state target cleavage rate (min^-1); MIWI and MILI are mouse PIWI proteins and EfPiwi is from a freshwater sponge; tags in brackets are library labels; higher = faster piRNA-guided slicing of the target
# Conditions: guide: L1MC piRNA 5'p-UAACUAAAUACUAUGCAAGCUGUAGGUCCU
# Method in brief: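 Cleave-'n-Seq: 1 nM active affinity-purified piRISC with one synthetic guide and 0.1 nM transcribed, DNA-blocked target RNA library were mixed, with or without 500 nM GTSF1 partner protein, in HEPES–potassium acetate buffer at 33 °C for 0–8 or 0–960 min. Uncleaved targets were sequenced and normalised to depth and to weakly complementary targets, three trials were pooled, and k3 was capped at 0.0001 min^-1. The pre-steady-state cleavage rate was fitted […].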
# [1] = auxiliary factor: 500 nM mouse GTSF1
# [2] = auxiliary factor: none (no GTSF1)
Sequence,pre-steady-state target cleavage rate [1],pre-steady-state target cleavage rate [2]
UCGACCUACAUGCUUGCAUAGUAUUUAGUUA,0.913 ± 0.037,0.0554 ± 0.012
UCCUGCUACACCAUGCAUAGUAUUUAGUUA,0.783 ± 0.035,0.00793 ± 0.002
AGGACCUACACCUUGCAUAGUAUUUAGUAA,0.838 ± 0.068,0.0538 ± 0.0089
UCCUGGUACAGCUUGCAUAGUAAAAAGUAA,0.109 ± 0.031,
AGGACUACAGCUUGCAUAGUAUUUAGUUA,1.24 ± 0.066,0.0945 ± 0.016
UCGACCUACAGCUUGCAAAGUAUAUAGUUA,0.855 ± 0.055,0.0157 ± 0.0033
AGGACCUACAGCUAGCAUAGUAUUUACAAA,0.474 ± 0.071,
ACGACCUACAGCUUGCAUAGUAUUUAGUAA,1.11 ± 0.042,0.0771 ± 0.016
UCCUUCUACAGCUUGCAUAGUAUUUAGUUA,1.02 ± 0.033,0.0527 ± 0.0083
UCGACCUAGAGCUUGGAUAGUAUUUAGUUA,1.25 ± 0.042,0.0475 ± 0.0077
UCCACCUACAGCUUGGAUAGUAUUUUCAAA,0.0295 ± 0.012,
AGGACCUACAGCUUGCAUAUUAUUUAGUUA,1.23 ± 0.074,0.0773 ± 0.017
AGGUCCAACAGCUUGCAUAGUAUUUAGUUA,1.5 ± 0.04,0.0907 ± 0.014
UCCUGCUACAGCUUGCAUUAGUAUUUAGUUA,0.0188 ± 0.0083,
UCCUGGAUGUCGAUGCAUAGUAUUUUGUUA,0.00674 ± 0.0031,
UCGAACCUACAGCUUGCAUAGUAUUUAGUUA,1.37 ± 0.046,0.0781 ± 0.016
AGGAGCCUACAGCUUGCAUAGUAUUUAGUUA,1.4 ± 0.072,0.0847 ± 0.013
UCCUGCUUCAGCUUGGAUAGUAUUUAGUUA,1.18 ± 0.078,0.049 ± 0.0081
UCCUGCUUGUGCUUGCAUAGUAUUUACAAA,0.0637 ± 0.014,0.00366 ± 0.0024
UCGACCUACUCGUUGCAUAGUAUUUACAAA,0.165 ± 0.025,
UCCACGUACAGCUAGCAUAGUAUUUAGUUA,0.815 ± 0.028,0.0177 ± 0.0033
UCCUGCUACAGCUUGGAUAGUAUUUAGUUA,1.29 ± 0.12,0.0507 ± 0.0096

Sequence,pre-steady-state target cleavage rate [1],pre-steady-state target cleavage rate [2]
UGGACGUACAGCUUGCAUAGUUUUUAGUUA,0.35 ± 0.015,0.0389 ± 0.0097
UCCUGGUACUGCUUGGAUAGUAUUUAGUUA,0.391 ± 0.078,0.0193 ± 0.0036
UGGACCUACACGUUGCAUAGUAUUUACAAA,0.103 ± 0.013,
UCCUCCUACAGCUUGCAUAGUAUUUACUUA,0.383 ± 0.042,0.0348 ± 0.0074
UCGACCUACAGCUUGCAUAGUAUUUAGUCA,0.947 ± 0.041,0.0656 ± 0.013
AGGACCUACAGCUGCAUAGUAUUUAGUUA,1.15 ± 0.068,0.0107 ± 0.0029
UCCUCCAACAGCUUGCUUAGUAUUUAGUUA,1.28 ± 0.054,0.0363 ± 0.0081
UCCUGGAUCAGCUUGCAUAGUAUUUAGCUA,0.0164 ± 0.0052,0.00651 ± 0.0022
UGGACGAACAGCUUGCAUAGUAUUUAGUUA,1.17 ± 0.036,0.0856 ± 0.015
AGGAGCUACAGCUUGCAUAGUAUUAAGUUA,0.783 ± 0.065,0.0457 ± 0.0092
UGGACCAACAGCUUGCUUAGUAUUUAGUUA,1.64 ± 0.092,0.0497 ± 0.01
AGGACGUACAGCUUGCAUAGUAUUUAGAAA,0.432 ± 0.06,0.0172 ± 0.0052
UCGACCUACAGCUUGAUAGUAUUUAGUUA,1.08 ± 0.067,0.00731 ± 0.0024
UCCGCCUACAGCUUGCAUAGUAUUUAGUUA,1.23 ± 0.05,0.0714 ± 0.011
AGGACCUACUGCUUGCUUAGUAUUUAGUUA,1.39 ± 0.087,0.05 ± 0.01
UCCUGGUACAGGCUUGCAUAGUAUUUAGUUA,0.498 ± 0.059,0.0384 ± 0.0089
UGGUCCUACAGCUUGCAUAGUAUUUAGUUA,1.16 ± 0.052,0.0862 ± 0.015
UCGACCAACAGCUUGCAUAGUAUUUAGAUA,0.54 ± 0.029,0.0297 ± 0.0066
UCCACCUCAGCUUGCAUAGUAUUUAGUUA,0.878 ± 0.07,0.0436 ± 0.0088
AGGACCUGCAGCUUGCAUAGUAUUUAGUUA,1.38 ± 0.088,0.0689 ± 0.014
AGGACCUACAGCAUGCAUAGUAUUUACAAA,0.526 ± 0.066,0.00349 ± 0.0032
UCGACCUACAGCUUGUCAUAGUAUUUAGUUA,0.742 ± 0.083,0.00458 ± 0.0029

Sequence,pre-steady-state target cleavage rate [1],pre-steady-state target cleavage rate [2]
UGGACCUACAGCUUGAUAGUAUUUAGUUA,1.03 ± 0.096,0.0103 ± 0.003
ACGACCUACAGCUAGCAUAGUAUUUAGUUA,1.3 ± 0.052,0.0406 ± 0.0091
UCCUGCAACAGCUUGCAUAGUAUUUAGUUA,1.57 ± 0.12,0.0696 ± 0.017
UCGACCUACUGCUUGCAUAGUAUUUACUUA,0.278 ± 0.017,0.0322 ± 0.0038
AGGACCUACAGCUUGCAUAGUAUUUAGUUU [g2:g30:cont:t1U],1.64 ± 0.079,0.165 ± 0.036
UCCUCCUACAGCUUGGCAUAGUAUUUAGUUA,0.831 ± 0.11,0.0114 ± 0.0021
UGGACCUACAGCAUGCAUAGUAUUUAGUUA,1.38 ± 0.078,0.0549 ± 0.011
UCGACCUCAGCUUGCAUAGUAUUUAGUUA,1.38 ± 0.056,0.064 ± 0.013
AGGACCUACAGCUUGCAUGGUAUUUAGUUA,1.35 ± 0.073,0.0615 ± 0.012
UCCUCCUUCAGCUUGCAUAGUAUUUAGUUA,1.23 ± 0.036,0.0537 ± 0.0085
UCGACCUACAGGCUUGCAUAGUAUUUAGUUA,1.07 ± 0.045,0.07 ± 0.011
UCCUGGAUGAGCUUGCAUAGUAUUUAUUUA,0.267 ± 0.055,0.025 ± 0.0077
UGGAUCUACAGCUUGCAUAGUAUUUAGUUA,1.57 ± 0.062,0.0958 ± 0.019
AGGACCUACAGCAUGCAUAGUAUUUAGUUA,1.33 ± 0.06,0.073 ± 0.015
UCGACCUUCAGCUUGCAUAGUAUUUAGAAA,0.659 ± 0.064,0.0103 ± 0.0029
UCCUGGAACAGCUUGCAUAGUUUUUUGUUA,0.197 ± 0.025,0.0238 ± 0.0057
UCGACCAAGAGCUUGCAUAGUAUUUAGUUA,0.954 ± 0.04,0.0547 ± 0.011
UGGAACUACAGCUUGCAUAGUAUUUAGUUA,1.09 ± 0.041,0.0698 ± 0.011
UCCUGGAUGUCGUUGCAUAGUAUUUAGGUUA,0.00749 ± 0.0034,
UCCACCUACACCUUGCAUAGUAUUUACAAA,0.309 ± 0.053,0.00355 ± 0.0022
